Results published in the supplement of paper PMC6555819.

system: VDR:RXRa (NR concentration 270 nM, RXRa partner concentration 90 nM); assay: PBM binding z-score (relative to random genomic background probes); higher = stronger binding; sequences stand for … in GC…GCGATTGACAGCGTAGAATGAAGG
Description: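 Protein-binding microarray (Agilent 4x180K custom design, double-stranded 60-nt probes: 5' GC cap, 34-nt variable region, 24-nt constant primer region; full probe sequence given). Purified or IVT nuclear receptor:RXRα heterodimers (3:1 NR:RXRα, mostly 270:90 nM) or homodimers were incubated for 1 h in PBS with 2% milk and no ligand, then detected with Alexa488 antibodies. Fluorescence from o1-orientation probes (~5 replicates averaged) was converted to z-scores against 500 random hg19 background probes. Variable regions are seed direct-repeat (DR0–DR5) sites, all their single-nucleotide variants and half-site ablations.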

Sequence	PBM binding z-score
GATGCTAGGTCAGGTTGGTCAGCTAACGGGTACG	0.88
AGAATGAGGTTAATATCAGGGAAACAGAATACAT	1.04
GGAACGAGAGCAAGTTGATAGCAGAGTTTGATGG	-0.392
TCTAGTTGGTCACGGAGATCACACACGACGGGTA	0.966
CCTCGGCGGACAGAAGGTCAGAGCTGTCCGCTTT	0.473
CAAACTACGTCACGAAAGGTCAAAGTCGAATGAC	4.91
TAGCCTAGCTCAGATCGGGCCAGTATACGCTATA	-0.94
ATCTCTAGGTAACCACGTTCAGTGAATGCCGAAC	0.175
CGAACGAGGGCATGAGTTGATAGCGAATGCCGAT	1.21
CTCGAAAGGTCGGTTGAGGAGAGTATACGGATAA	0.954
ATCTCTAGGTAAAAGTTCAGCGAATCCCGAGGAT	1.69
CCTACTAGGCCAAAAAGGTCATTGATGCCGATAA	5.16
CAAACTATGTCAAGGTCAAAGTCGGTTTGTGCCA	4.83
TCTGCTAGGTCAACGATGGTCAGCAAATCTGCTA	1.64
CAAATTAGGTCAAAGGTCAAAGTCGAGCCAACCA	6.81
TCATATAGGTAAACAGGTGAAAATCCGTAAGTTA	1.39
CAGCCTAAGTCAGGGCCAGTATAGGAGGAACGTT	-0.626
CCTCGGAGGACAGAAGGTCAGAGCAGTCCGCTTT	1.82
TCTCGGAGGACACGAAAGGTCAGAGGTCGACATC	4.52
ACAGACAGGTGAGTGAAGGTAGCTCAGCTGGACG	-0.56

Sequence	PBM binding z-score
CGTCCAAGGTCAATACTAGGTCAGTGAAAGCATT	4.63
GTACCAAGGTGAAAAGGTCGTTGATGAGTAGGCG	2.59
CCTCACGGGTCACTCCAGGTTATAGCATCGGAGT	4.07
CCTCGGAGGACAACAAGAGGTCAGAGCTGCCAGA	2.88
CGTTCAAGGTCAGAGAGGTCAGTGAATGCCGAGT	7.5
CCTATTAGTTGACTATAAGGGCAACCGAAGCTCG	0.181
TCTATTAGTTGAGGGGCAACCGACGAGTCCGTTT	0.965
GCTAGCAGGCCATTTGGGTCATTCAATGACGGGC	1.56
CGTCAAAGTTCACGGTAACGTAACAGAAAGCAGC	4.74
CTCGAAAGGTCGGTTCAGGTGAGTATACGGATAA	2.71
CCTATTAGTTGACCATAAGGGCAACCGGAGCTCG	0.682
ATATGTAGGTTAAGGGTCATTCCGGTTGGTTCGC	5.11
TAGCCTAGGTCAGATCGGGCCAATATACGCTATA	1.01
TCATATAGGTCAAGGTGAAAGTCGAACGATATGA	2.94
CGTCAAAGTTCAATTAAGGTAACGTAAAGCACGC	3.98
ATCTCTAGGTAACCATGTTCAGTGAATGCCGAAC	0.463
ATCGAAAGGTCGAAGGTAAGTATACCCACCCGAA	2.51
TCTATTAGTTGAAAGGCAACCGACGAGTCCGTTT	0.899
CGAACTAGGTCAGAACAGCACAGTGAAGGATGAT	0.261
TCTCGGAGGACACGTAGGTCAGAGCTTTCCAGAG	1.13
